Several values for one entry are separate records, joined by “and”; a condition that tells them apart may be missing. Equal entries are not always repeated. More than one record can exist for a structure, and the calls need not agree. Activity calls are given as the source filed them. Rule for the calls: active = hit-call score of the fitted dose curve at least 0.9, where 1 is the maximum; inactive = score below 0.9.
How the values were obtained:
[1] = read-out: Human Leukocyte Antigen - DR isotype (HLADR), HLA-DRA (gene 3122); assay: BSK_CASM3C_HLADR: BioMAP Diversity Plus: CASM3C Assay for Human Leukocyte Antigen - DR isotype (HLADR) Biomarker Activity (AID 2283043); conditions: primary human coronary artery smooth muscle cells; actives raise or lower the signal;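 note: cell-surface HLA-DR protein level quantified by ELISA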
[2] = read-out: Macrophage colony-stimulating factor (MCSF), CSF1 (gene 1435); assay: BSK_CASM3C_MCSF: BioMAP Diversity Plus: CASM3C Assay for Macrophage colony-stimulating factor (MCSF) Biomarker Activity (AID 2283044); conditions: primary human coronary artery smooth muscle cells; actives raise or lower the signal;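 note: M-CSF protein amount quantified by ELISA after 24 h exposure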
[3] = read-out: Low-density lipoprotein receptor (LDLR), LDLR (gene 3949); assay: BSK_CASM3C_LDLR: BioMAP Diversity Plus: CASM3C Assay for Low-density lipoprotein receptor (LDLR) Biomarker Activity (AID 2283045); conditions: primary human coronary artery smooth muscle cells; actives raise or lower the signal;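 note: LDLR protein level on the cell surface quantified by ELISA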
[4] = read-out: Monocyte Chemoattractant Protein-1 (MCP1), CCL2 (gene 6347); assay: BSK_CASM3C_MCP1: BioMAP Diversity Plus: CASM3C Assay for Monocyte Chemoattractant Protein-1 (MCP1) Biomarker Activity (AID 2283046); conditions: primary human coronary artery smooth muscle cells; actives raise or lower the signal;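 note: MCP-1 level quantified by ELISA 24 h after dosing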
[5] = BSK_CASM3C_Proliferation: Cell Proliferation Assessment in the BioMAP Diversity Plus: CASM3C Assay (AID 2283047); conditions: primary human coronary artery smooth muscle cells;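 note: sulforhodamine B total protein stain as relative cell number at 560 nm; sub-confluent cells exposed 48 h before staining; fitted both ways against DMSO so gain or loss of cell number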
[6] = read-out: Monokine induced gamma interferon (MIG), CXCL9 (gene 4283); assay: BSK_CASM3C_MIG: BioMAP Diversity Plus: CASM3C Assay for Monokine induced gamma interferon (MIG) Biomarker Activity (AID 2283048); conditions: primary human coronary artery smooth muscle cells; actives raise or lower the signal;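 note: MIG protein level measured by ELISA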
[7] = read-out: serum amyloid A (SAA), SAA1 (gene 6288); assay: BSK_CASM3C_SAA: BioMAP Diversity Plus: CASM3C Assay for serum amyloid A (SAA) Biomarker Activity (AID 2283049); conditions: primary human coronary artery smooth muscle cells; actives raise or lower the signal;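 note: SAA protein level quantified by ELISA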
[8] = BSK_CASM3C_SRB: Viability Assessment in the BioMAP Diversity Plus: CASM3C Assay (AID 2283050); conditions: primary human coronary artery smooth muscle cells;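 note: total protein by SRB staining as cytotoxicity measure in parallel cultures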
[9] = read-out: Thrombomodulin, THBD (gene 7056); assay: BSK_CASM3C_Thrombomodulin: BioMAP Diversity Plus: CASM3C Assay for Thrombomodulin Biomarker Activity (AID 2283051); conditions: primary human coronary artery smooth muscle cells; actives raise or lower the signal;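 note: thrombomodulin protein level measured by ELISA 24 h after dosing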
[10] = read-out: Tissue Factor, F3 (gene 2152); assay: BSK_CASM3C_TissueFactor: BioMAP Diversity Plus: CASM3C Assay for Tissue Factor Biomarker Activity (AID 2283052); conditions: primary human coronary artery smooth muscle cells; actives raise or lower the signal;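 note: cell surface tissue factor protein level read by ELISA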
[11] = read-out: Interferon-gamma inducible Protein 10 (IP10), CXCL10 (gene 3627); assay: BSK_hDFCGF_IP10: BioMAP Diversity Plus: hDFCGF Assay for Interferon-gamma inducible Protein 10 (IP10) Biomarker Activity (AID 2283053); conditions: primary human foreskin fibroblasts; actives raise or lower the signal
Procedure, shortened: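 Chemical-treated human skin fibroblasts (primary) were sampled at 24 h for IP-10 by ELISA. Both increases and decreases relative to DMSO were scored.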

[12] = read-out: Urokinase-type plasminogen activator receptor (uPAR), PLAUR (gene 5329); assay: BSK_CASM3C_uPAR: BioMAP Diversity Plus: CASM3C Assay for Urokinase-type plasminogen activator receptor (uPAR) Biomarker Activity (AID 2283054); conditions: primary human coronary artery smooth muscle cells; actives raise or lower the signal;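 note: cell-surface uPAR protein level quantified by ELISA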
[13] = read-out: Vascular cell adhesion molecule 1 (VCAM1), VCAM1 (gene 7412); assay: BSK_CASM3C_VCAM1: BioMAP Diversity Plus: CASM3C Assay for Vascular cell adhesion molecule 1 (VCAM1) Biomarker Activity (AID 2283055); conditions: primary human coronary artery smooth muscle cells; actives raise or lower the signal;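 note: VCAM-1 protein level quantified by ELISA on the cells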
[14] = read-out: Collagen III, COL3A1 (gene 1281); assay: BSK_hDFCGF_CollagenIII: BioMAP Diversity Plus: hDFCGF Assay for Collagen III Biomarker Activity (AID 2283056); conditions: primary human foreskin fibroblasts; actives raise or lower the signal
Procedure, shortened: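 Response relative to DMSO, fitted in both directions, reflects ELISA-measured collagen III in human primary skin fibroblasts 24 h after compound addition.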

[15] = read-out: Epidermal growth factor receptor (EGFR), EGFR (gene 1956); assay: BSK_hDFCGF_EGFR: BioMAP Diversity Plus: hDFCGF Assay for Epidermal growth factor receptor (EGFR) Biomarker Activity (AID 2283057); conditions: primary human foreskin fibroblasts; actives raise or lower the signal
Procedure, shortened: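 Cell-based multiplexed assay in primary human foreskin fibroblasts. EGFR is read by ELISA 24 h after treatment and compared with DMSO controls.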

[16] = read-out: Interleukin-8 (IL8), CXCL8 (gene 3576); assay: BSK_hDFCGF_IL8: BioMAP Diversity Plus: hDFCGF Assay for Interleukin-8 (IL8) Biomarker Activity (AID 2283058); conditions: primary human foreskin fibroblasts; actives raise or lower the signal
Procedure, shortened: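 Fibroblast monolayers (human foreskin, hDFCGF) received test chemical for 24 h before ELISA detection of IL-8; either increases or decreases relative to DMSO count as activity.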

[17] = BSK_hDFCGF_Proliferation: Cell Proliferation Assessment in the BioMAP Diversity Plus: hDFCGF Assay (AID 2283059); conditions: primary human foreskin fibroblasts;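 note: curves fitted for both rise and fall of signal versus DMSO baseline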
Procedure, shortened: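 Sub-confluent human foreskin fibroblast cultures receive test chemical […]. Relative cell number is quantified by sulforhodamine B staining (0.1%, after 10% TCA fixation) at 560 nm, with bidirectional fitting referenced to DMSO.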

[18] = read-out: Macrophage colony-stimulating factor (MCSF), CSF1 (gene 1435); assay: BSK_hDFCGF_MCSF: BioMAP Diversity Plus: hDFCGF Assay for Macrophage colony-stimulating factor (MCSF) Biomarker Activity (AID 2283060); conditions: primary human foreskin fibroblasts; actives raise or lower the signal
Procedure, shortened: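 fibroblasts (human foreskin, primary), 24 h post-dose; M-CSF by ELISA; bidirectional fit, DMSO = baseline.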

[19] = BSK_hDFCGF_SRB: Viability Assessment in the BioMAP Diversity Plus: hDFCGF Assay (AID 2283061); conditions: primary human foreskin fibroblasts;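 note: cells exposed to compound for 24 h before the read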
Procedure, shortened: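 SRB-based viability read on primary human skin fibroblasts at 24 h: TCA fixation, 0.1% dye, 560 nm. Gain or loss of signal is fitted against the DMSO negative control.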

[20] = read-out: TIMP metallopeptidase inhibitor 1 (TIMP1), TIMP1 (gene 7076); assay: BSK_hDFCGF_TIMP1: BioMAP Diversity Plus: hDFCGF Assay for TIMP metallopeptidase inhibitor 1 (TIMP1) Biomarker Activity (AID 2283062); conditions: primary human foreskin fibroblasts; actives raise or lower the signal
Procedure, shortened: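 Bidirectional curve fitting against DMSO baseline yielded this endpoint, based on ELISA detection of TIMP-1 in primary human foreskin fibroblasts exposed to compound for 24 h.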

Measured: AC50

O=P(O)(O)CCC(F)(F)C(F)(F)C(F)(F)C(F)(F)C(F)(F)C(F)(F)C(F)(F)C(F)(F)F
active: [5] 9.07 µM | [14] 11.7 µM and 9.02 µM | [15] 29 µM | [17] 39.9 µM and 49.4 µM
inactive: [1] | [2] | [3] | [4] | [5] | [6] | [7] | [8] | [9] | [10] | [11] | [12] | [13] | [15] | [16] | [18] | [19] | [20]

Oc1c(Cl)cc(Cl)cc1Sc1cc(Cl)cc(Cl)c1O
active: [1] 9.1 µM and 7.2 µM | [2] 12.6 µM and 11.8 µM | [5] 15.8 µM and 12.1 µM | [6] 20.2 µM and 26.6 µM | [7] 20 µM | [8] 17.1 µM | [9] 12.8 µM and 12.6 µM | [11] 1.66 µM and 1.94 µM | [12] 20 µM and 18.3 µM | [13] 20 µM and 12.7 µM | [14] 1.39 µM and 455 nM | [15] 0.236 µM | [16] 4.43 µM and 4.46 µM | [17] 1.08 µM and 148 nM | [18] 1.46 µM and 1.59 µM | [19] 1.67 µM and 1.78 µM | [20] 2.06 µM and 1.74 µM
inactive: [3] | [4] | [7] | [10] | [15]

CCCCCCCCCCCC
active: [11] 8.64 µM and 6.71 µM | [14] 9.2 µM and 5.67 µM | [16] 12.9 µM and 14.6 µM | [18] 9.32 µM and 10.2 µM | [19] 8.02 µM and 11.1 µM | [20] 7.88 µM and 9.41 µM
not listed: [17]
inactive: all other assays above

CCCCCCCCCCCCCCC
not listed: [11]
inactive: all other assays above

O=S(=O)(O)C(F)(F)C(F)(F)C(F)(F)C(F)(F)C(F)(F)C(F)(F)C(F)(F)C(F)(F)C(F)(F)C(F)(F)F
active: [2] 13.3 µM | [6] 8.66 µM | [7] 13.3 µM and 20.4 µM | [9] 13.3 µM | [13] 3.55 µM and 2.65 µM | [19] 8.49 µM and 8.79 µM | [20] 11.5 µM
inactive: [1] | [2] | [3] | [4] | [5] | [6] | [8] | [9] | [10] | [11] | [12] | [14] | [15] | [16] | [18] | [20]

C=CC(C)(CCC=C(C)C)OC(C)=O (configuration not stated)
active: [1] 32 µM | [2] 35.8 µM | [4] 26.6 µM | [5] 30.6 µM | [7] 28.7 µM | [8] 32.6 µM | [12] 20 µM | [13] 34.6 µM | [17] 24.7 µM | [19] 36.1 µM
inactive: [3] | [6] | [9] | [10] | [14] | [15] | [16] | [18] | [20]

Oc1cc2ccccc2cc1O
active: [14] 20 µM | [17] 29.7 µM
not listed: [11]
inactive: all other assays above

O=C1OC2(c3ccccc31)c1cc(I)c(O)c(I)c1Oc1c2cc(I)c(O)c1I
active: [2] 3.7 µM | [4] 6.12 µM | [9] 2.38 µM | [14] 3.75 µM | [15] 1.88 µM | [17] 15.2 µM | [18] 4.57 µM | [20] 6.04 µM
not listed: [11]
inactive: all other assays above

From PubChem BioAssay (EPA / NIEHS)
